Compound activity (PubChem BioAssay)
Anthrax LF inh2: blocks Bacillus anthracis lethal factor protease. inhibition, % at 10 µM. multiplex microsphere protease cleavage assay, LF. P15917. 0.12% of 360,000 active; further: plate controls were buffer without enzyme for full effect and enzyme alone for no effect
BoNT-A LC inh2: BoNT A light chain protease inhibition; inhibition, % at 10 µM; 0.17% of 360,000 active; AID 588499; multiplex microsphere protease substrate cleavage, flow cytometry; further: plate controls were buffer without enzyme for full effect and enzyme alone for no effect
Bead autofluor: counter-screen for toxin protease inhibitors: compound fluorescence. compound autofluorescence counterscreen, microsphere flow cytometry; stronger effect = higher value. fluorescence intensity (no concentration beside the values). 3.1% of 360,000 active; in the data active means fluorescence intensity above about 16000
CCHF vOTU inh-1: CCHFV vOTU protease inhibition; Pep-AMC fluorescence; inhibition, % at 11.5 µM; 0.55% of 370,000 active; AID 651958; in the data active means inhibition above about 30%; further: 0% = vehicle wells with enzyme and 100% = no enzyme wells
BoNT-F LC inh: BoNT F light chain protease inhibition | 0.22% of 360,000 active | Multiplex microsphere protease cleavage assay, flow cytometry | inhibition, % at 10 µM | AID 588497; in the data active means inhibition above about 35%, passing the limit was not always enough; further: plate controls were buffer without enzyme for full effect and enzyme alone for no effect
SARS 3CLpro inh: SARS-CoV 3CLpro protease inhibition. recombinant SARS-CoV 3CLpro, quenched FRET peptide cleavage. inhibition, % at 6 µM. P0C6X7. 0.14% of 290,000 active; in the data active means inhibition above about 12%
CCHF vOTU inh-2: CCHFV vOTU protease inhibition, confirmation | shares compounds with CCHF vOTU inh-1 | Recombinant CCHFV vOTU, Pep-AMC fluorescence | inhibition, % at 11.5 µM | 17% of 1,900 active; in the data active means inhibition above about 30%
An asterisk follows results filed as active; . = no result given. Sampled rows, rich in hits. Any-hit rate of the full collection: about 3.9%. Unless noted, no stated cut-off is given here; in the data, active means inhibition above about 30%; inconclusive means no clear call, values can overlap the other calls; inactive means below that.

SMILES | Anthrax LF inh2 | BoNT-A LC inh2 | Bead autofluor | CCHF vOTU inh-1 | BoNT-F LC inh | SARS 3CLpro inh | CCHF vOTU inh-2
COc1cc(NCCCC(C)N)c2ncccc2c1 (centres undefined) | -25 | 0 | 2363 | 65* | -48 | 0 | 108*
O=C(Nc1ccc2c(c1)OCO2)c1ccc2c(c1)OCO2 | -5 | -1 | 2457 | 17 | -13 | 3 | .
CN(C(=O)c1ccc(NC(=O)Cc2cccc(NC(=O)C3CCN(C(=O)C4CCCCC4)CC3)c2)cc1)C1CC1 | -4 | 0 | 2907 | 34* | -2 | . | -21
Nc1cnn(Cc2ccccc2F)c1 | -9 | -1 | 4040 | 34* | -15 | 3 | 7
CC(=O)c1cc(-c2cc(C(=O)O)cc([N+](=O)[O-])c2)c(=O)n2c1CCC2 | . | . | . | -3 | . | . | .
CCCCOc1ccc(C(=O)N/C(=C/C=C/c2ccccc2)C(=O)NC)cc1 | -4 | 0 | 1997 | 31* | -1 | -3 | -3
O=[N+]([O-])c1ccc2c(c1)CCCO[C@]21O[C@H](CCO)C[C@H](O)[C@H]1O | . | . | . | -2 | . | . | .
COc1cc(-c2[nH]nc3c2C(c2ccoc2)C(C#N)=C(N)O3)cc(OC)c1OC (centres undefined) | -5 | 0 | 2760 | 11 | -11 | 2 | .
CCc1nnc(NS(=O)(=O)c2ccc(NC(=O)c3ccc([N+](=O)[O-])s3)cc2)s1 | -2 | -1 | 3760 | 35* | -4 | . | 12
CN(C)c1ccc(NC2=C(Cl)C(=O)c3ccccc3C2=O)cc1 | -3 | -1 | 2263 | 56* | -23 | 1 | 14
O=C(C(=O)N1CCC(CNS(=O)(=O)c2cc(C(F)(F)F)cc(C(F)(F)F)c2)CC1)c1cc2ccccc2o1 | . | . | . | 2 | . | . | .
CCOC(=O)C1(Cc2cccc(OC)c2)CCN(Cc2cccc(O)c2)CC1 | -7 | -1 | 4590 | 31* | -6 | 0 | -23
Nc1ncnc2oc(-c3ccco3)c(-c3ccco3)c12 | -15 | -2 | 4232 | 34* | 7 | -2 | -55
COc1ccc(NC(=O)[C@@H]2CCCN2C(=O)[C@@H]2Cc3ccccc3CN2C(=O)OC(C)(C)C)cc1 | -1 | -2 | 5459 | 35* | -6 | -1 | -6
CCCCCC(=O)N1C[C@@H](n2cc(-c3ccc(F)cc3)nn2)[C@H](O)C[C@@H]1c1ccc(Cl)cc1 | -7 | 0 | 3184 | 34* | 2 | . | 5
O=C(C1CC1)N1CCN(c2ccc(F)cc2)CC1 | -12 | 0 | 3672 | -1 | 15 | 3 | .
CCc1nnc(NS(=O)(=O)c2ccc(Nc3ccc([N+](=O)[O-])c4nonc34)cc2)s1 | -8 | -2 | 4690 | 31* | -12 | 6 | 6
COc1ccc(CN([C@H](CO)CC(C)C)S(=O)(=O)N(Cc2ccccc2)[C@H](CO)CC(C)C)cc1 | 0 | 0 | 2881 | 34* | -10 | . | 2
O=C(N/N=C/c1cccs1)c1cccc(NC(=O)c2ccc(Cl)cc2)c1 | . | . | . | 46* | . | -1 | 5
Cc1ccc(S(=O)(=O)N2[C@@H](c3ccc(Cl)cc3)C(C(=O)O)=C[C@H]2CC2CCCC2)cc1 | 0 | 0 | 2961 | 31* | -8 | . | 20
CN1CCN(CC(=O)n2c3c(c4ccccc42)CCCC3)CC1 | -3 | 0 | 7905 | 45* | -10 | 3 | -1
Cc1ccccc1-c1ccc2c(c1)[C@@H]1C[C@H](N(C)CC3CCCCC3)[C@H]([C@H](C)O)CN1CC2 | . | . | . | 5 | . | . | .
COc1ccc(OC)c(/C=C2\SC(=S)N(NS(=O)(=O)c3ccc(C)cc3)C2=O)c1 | -1 | -2 | 4388 | 33* | -19 | 2 | 8
CC(=O)Nc1nc(COc2ccccc2)cs1 | 0 | 0 | 11092 | -2 | 2 | 0 | .
Nc1ccc2c(C(F)(F)F)cc(C(F)(F)F)nc2n1 | 0 | 2 | 3366 | -222 | 2 | 4 | .
SMILES | Anthrax LF inh2 | BoNT-A LC inh2 | Bead autofluor | CCHF vOTU inh-1 | BoNT-F LC inh | SARS 3CLpro inh | CCHF vOTU inh-2
CS(=O)(=O)N[C@@H]1C[C@@H]2O[C@H](CO)CC[C@@H]2O[C@@H]1CCc1ccc(/C=C/c2ccccc2)cc1 | . | . | . | -2 | . | . | .
CC(=O)c1ccc(-n2nnnc2SCC(=O)N2CCc3ccccc3C2)cc1 | -2 | -1 | 2833 | 0 | -4 | 0 | .
CCOCCCN(C(=O)Nc1ccc(CC)cc1)C1CCN(C(C)=O)CC1 | 2 | 1 | 8055 | -8 | 4 | -3 | .
Cc1nn(Cc2ccc(Cl)cc2)c(C)c1NC(=O)c1cc(-c2ccc3c(c2)OCO3)on1 | -4 | -2 | 10100 | -6 | -9 | -1 | .
CCOc1ccc(-n2c(SCC(=O)Nc3ccc4cn[nH]c4c3)nnc2-c2ccc(C(C)(C)C)cc2)cc1 | . | . | . | 11 | . | . | .
CC(=O)N1c2ccccc2N=C(c2ccc(C(F)(F)F)cc2)C1C(=O)NC(C)C (centres undefined) | . | . | . | 30* | . | . | -14
Cn1c(Cc2cccs2)nnc1SCC(=O)Nc1ccc2cn[nH]c2c1 | . | . | . | 31* | . | . | 5
COc1ccc(C(=O)c2ccc(N3CCOCC3)c([N+](=O)[O-])c2)cc1 | 1 | 0 | 4446 | 30* | 3 | 2 | -5
COC(=O)[C@]12C[C@H](CC(=O)N3CCCC3)C(=O)N(CCC3=CCCCC3)C1=C[C@H](C(C)(C)C)O[C@@H]2C | . | . | . | 15 | . | . | .
CCc1nc2c(OCCC3CCCCC3)cccn2c1N(C)C(=O)c1ccc(C)cc1 | 1 | 0 | 3938 | 37* | 0 | . | 6
CN1CCc2c(C#N)c(N3CCCCC3)nc(N3CCOCC3)c2C1 | . | . | . | . | . | 5 | .
CCCCc1c(-c2ccccc2OC)ncn1Cc1ccc(F)cc1F | . | . | . | 33* | . | . | 0
COc1ccc(NC(=O)Cc2c(Cl)cccc2Cl)cn1 | -1 | -1 | 4486 | 2 | -2 | 2 | .
O=C1C(SCCO)=C(SCCO)C(=O)c2ccccc21 | -5 | 0 | 5735 | 114* | -1 | . | 107*
COc1ccccc1Cc1c(C(C)(C)C)nc2cc(C)c(Br)c(C)n12 | 5 | 1 | 5293 | -3 | -2 | . | .
CC(C)N1CCCCC(NC(=O)c2c(F)cccc2F)C1=O (centres undefined) | . | . | . | 5 | . | . | .
O=C1Nc2ccccc2-n2nnnc2C1N1CCN(c2ccc(C(F)(F)F)cc2[N+](=O)[O-])CC1 (centres undefined) | . | . | . | 32* | . | . | -6
